Compounds with a hit are over-represented: about 3.1% of the library has one in this group of screens.
dFosB activator: enhances mouse delta FosB homodimer DNA binding. P13346. purified delta FosB, TAMRA-CDK5 oligo fluorescence polarization; percent of positive-control signal above neutral wells. activation, % at 25 µM. 340,000 compounds, 0.99% hits;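 active = mean activation above about 17%, with every replicate also reaching it, limit read from the data, passing the limit was not always enough; inconclusive = only one of the two conditions met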
DENV2 CPE rescue: inhibitors of DENV2 cytopathic effect | DENV2-infected cells, cytopathic effect rescue, plate reader | CPE inhibition, % at 9.99 µM | 350,000 compounds, 1.7% hits | AID 651640; in the data active = CPE inhibition above about 20%, passing the limit was not always enough; inconclusive = no clear call, values can overlap the other calls; tested in BHK-21 cells
AF4-AF9 inh: blocks AF4 peptide binding to human AF9; P42568; AlphaScreen, biotin-AF4 peptide binding to FLAG-AF9; inhibition, % at 10 µM; 350,000 compounds, 0.47% hits; AID 651704;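 active = every replicate reaching a set inhibition limit, whatever the replicate mean, cut at about 25% in these data; inconclusive = mean inhibition reaches that limit but some replicates miss it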
RAD54 branch: inhibitors of human RAD54 branch migration; RAD54 Holliday junction branch migration, FAM/BHQ fluorescence; inhibition, % at 10.4 µM; 360,000 compounds, 0.14% hits; AID 602329;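 active = mean normalized replicate activity at least 40 and at least half of replicates scoring 40 or more; inconclusive = only one of the two criteria met; inactive = mean below 40 and under half of replicates reaching 40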;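 also: inhibitors cause a drop in the FAM fluorescence signal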
RAD52 anneal inh: inhibitors of human RAD52 DNA annealing. inhibition, % at 18.7 µM. recombinant RAD52 DNA annealing, FRET fluorescence. 360,000 compounds, 0.46% hits. P43351;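 active = every replicate showing at least 50% inhibition; inconclusive = mean inhibition at least 50% but not in every replicate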
Target sequence (P43351 whole entry, looked up): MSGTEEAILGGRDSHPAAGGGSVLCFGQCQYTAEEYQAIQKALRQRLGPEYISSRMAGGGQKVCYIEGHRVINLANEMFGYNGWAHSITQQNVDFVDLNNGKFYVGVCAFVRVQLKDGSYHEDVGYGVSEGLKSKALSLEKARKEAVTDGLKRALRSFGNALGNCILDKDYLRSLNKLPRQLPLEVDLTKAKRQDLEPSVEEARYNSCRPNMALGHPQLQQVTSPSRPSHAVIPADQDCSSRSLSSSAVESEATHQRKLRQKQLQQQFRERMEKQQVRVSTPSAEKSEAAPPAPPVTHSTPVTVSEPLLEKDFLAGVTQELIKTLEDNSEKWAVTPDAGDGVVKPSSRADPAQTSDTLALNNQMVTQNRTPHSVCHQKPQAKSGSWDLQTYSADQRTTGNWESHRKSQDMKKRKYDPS
GSIS activator: GLuc luminescence reporter in INS-1E cells, primary screen for activators of glucose-dependent secretion of insulin. INS-1E GLuc reporter insulin secretion, 2-3 h. activation, % at 16.6 µM. 370,000 compounds, 0.61% hits. AID 743287;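 active = lowest replicate activation of at least 40%, so every replicate reaches that level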
Of the large screens only hits and unclear results are named; the others gave an inactive call; ! = a repeat was not active.

C=C1C(=O)C23C(O)C1CCC2C12CCCC(C)(COC(C)=O)C1C(O)C3(O)OC2 (stereo unspecified)	GSIS activator 162 (no result: RAD54 branch)
CN(C)c1ccc2nc3c(=O)[nH]c(=O)nc-3n(CC(O)C(O)C(O)CO)c2c1 (stereo unspecified)	dFosB activator 117
COc1ccc(C(=O)COC(=O)CCN=C2NS(=O)(=O)c3ccccc32)c(OC)c1	DENV2 CPE rescue 82.5 (no result: RAD54 branch)
O=C(NCc1nc2ccccc2[nH]1)C1=C[C@@H](c2coc3ccccc3c2=O)C[C@@H](OCCCCO)O1	DENV2 CPE rescue 82 (no result: dFosB activator, RAD54 branch, GSIS activator)
COC(=O)[C@]1(Cc2ccccc2)N[C@H](CN(C)C(=O)Nc2ccc(C)cc2)[C@@H]2C(=O)N(C)C(=O)[C@@H]21	GSIS activator 65
C[C@@H]1CCCCO[C@@H](CN(C)Cc2ccc3c(c2)OCO3)[C@H](C)CN([C@@H](C)CO)C(=O)c2cc(NC(=O)NC3CCCCC3)ccc2O1	DENV2 CPE rescue 44 (no result: dFosB activator)
COc1ccc(C(=O)c2ccc(OC)c(OC)c2)cc1	GSIS activator 56 (no result: DENV2 CPE rescue, AF4-AF9 inh, RAD52 anneal inh)
CCOc1cc(/C=N/NC(=O)CCn2nnc3ccccc32)ccc1O	GSIS activator 78 (no result: RAD54 branch)
O=C(CCN1CCCCC1)N[C@H]1CC[C@@H](CCNC(=O)c2cc(Cl)cc(Cl)c2)O[C@@H]1CO	none (no result: dFosB activator)
CNC[C@@H]1OCCCC[C@@H](C)Oc2ccc(NS(=O)(=O)c3cccs3)cc2C(=O)N([C@@H](C)CO)C[C@H]1C	none (no result: dFosB activator)
COc1ccc(/C=N/NC(=O)Cn2nnc3ccccc32)cc1OC	GSIS activator 70 (no result: RAD54 branch)
C[C@H](CO)N1C[C@H](C)[C@@H](CN(C)Cc2cccnc2)Oc2ncc(-c3ccncc3)cc2C1=O	none (no result: dFosB activator)
CN1CCN(C(=O)c2cc3sc4ccccc4c3s2)CC1	DENV2 CPE rescue 43 (no result: AF4-AF9 inh)
C[C@H]1CCCCO[C@@H](CN(C)C)[C@@H](C)CN([C@@H](C)CO)C(=O)c2cc(NC(=O)c3ccncc3)ccc2O1	none (no result: dFosB activator)
C[C@@H]1CCCCO[C@H](CN(C)Cc2ccncc2)[C@H](C)CN([C@@H](C)CO)C(=O)c2cc(NS(C)(=O)=O)ccc2O1	none (no result: dFosB activator)
Cc1noc(C)c1S(=O)(=O)Nc1ccc2c(c1)CC(=O)N([C@@H](C)CO)C[C@@H](C)[C@H](CN(C)Cc1ccc(Oc3ccccc3)cc1)O2	none (no result: dFosB activator, AF4-AF9 inh, RAD52 anneal inh)
C[C@@H]1CN([C@@H](C)CO)C(=O)c2cc(NS(=O)(=O)c3ccc(F)cc3)ccc2O[C@@H]1CN(C)Cc1ccncc1	none (no result: dFosB activator)
CC1=C(C(=O)N2CCCCCC2)CC(CC(=O)NCCCN(C)C)C(=O)N1CCCN1CCCC1=O (stereo unspecified)	none (no result: dFosB activator, RAD54 branch)
C/C=C/c1cnc2c(c1)C(=O)N([C@H](C)CO)C[C@H](C)[C@H](CN(C)S(=O)(=O)c1ccc(OC)cc1)O2	none (no result: dFosB activator)
COCC(=O)Nc1ccc2c(c1)OC[C@H](C)N(CCc1ccccc1)C[C@@H](C)[C@H](OC)CN(C)C2=O	none (no result: dFosB activator)
C[C@@H]1CN([C@H](C)CO)C(=O)c2cc(C3=CCCCC3)cnc2O[C@@H]1CN(C)C(=O)Nc1ccc(F)cc1	DENV2 CPE rescue 33.7 (no result: dFosB activator)
COc1ccc(CN(C)C[C@H]2Oc3ccc(NS(=O)(=O)c4c(C)noc4C)cc3C(=O)N([C@H](C)CO)C[C@H]2C)cc1	DENV2 CPE rescue 29 (no result: dFosB activator)
C[C@@H]1CCCCO[C@@H](CN(C)Cc2ccc(C(F)(F)F)cc2)[C@H](C)CN([C@H](C)CO)C(=O)c2cc(NC(=O)Cc3ccccc3)ccc2O1	DENV2 CPE rescue 40 (no result: dFosB activator)
CCCC(CCC(=O)Nc1cccc([N+](=O)[O-])c1)C(=O)O (stereo unspecified)	none
Cc1nc2ccc3nc(NC(=O)C4COc5ccccc5O4)sc3c2s1 (stereo unspecified)	dFosB activator inconclusive, DENV2 CPE rescue inconclusive, AF4-AF9 inh 48 (no result: GSIS activator)
Cc1cccc(NC(=O)c2nc[nH]c2C(=O)Nc2cccc(C)c2)c1	none (no result: RAD54 branch)
CCS(=O)(=O)N[C@@H]1CC[C@@H](CC(=O)NC2Cc3ccccc3C2)O[C@@H]1CO	none (no result: dFosB activator)
CNC[C@H](CC1CCCCC1)NC[C@H](Cc1ccccc1)NCCC12CC3CC(CC(C3)C1)C2	dFosB activator inconclusive, AF4-AF9 inh 39.9, GSIS activator 649.3 (no result: DENV2 CPE rescue)
COc1ccc(S(=O)(=O)N(C)C[C@@H]2Oc3ccc(NC(=O)Nc4ccc(F)cc4)cc3CC(=O)N([C@H](C)CO)C[C@@H]2C)cc1	none (no result: dFosB activator, AF4-AF9 inh, RAD52 anneal inh)

Assay outcomes from PubChem BioAssay.
